PubChem BioAssay (NCI)
This is part of a sample that, as a whole, favours compounds with a hit. Of some 79,000 tested, about 15% had one in any assay. Activity calls are given as the source filed them. Cut-off read from the data, not from the text of the source: active = growth inhibition above about 70%; inactive = the rest.

Experiments:
[1] = NCI Yeast Anticancer Drug Screen. Data for the rad52 strain (AID 147);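 note: 0% = growth of vehicle-treated control cultures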; conditions: S. cerevisiae rad52 mutant growth inhibition, stronger effect = higher value
Outline: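 Measured: yeast growth inhibition. System: strain with a defined DNA damage repair alteration. Reference: vehicle-treated control cultures.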

[2] = NCI Yeast Anticancer Drug Screen. Data for the wt1 strain (AID 149);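 note: 0% = growth of vehicle-treated wt1 cultures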; conditions: S. cerevisiae wt1 strain (SPY 50644) growth inhibition, stronger effect = higher value
Outline: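 wt1 yeast, compound-treated; % growth inhibition vs vehicle control.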

[3] = NCI Yeast Anticancer Drug Screen. Data for the rad50EPP+ strain (AID 151);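 note: 0% = growth of vehicle-treated control cultures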; conditions: S. cerevisiae rad50 mutant strain, stronger effect = higher value
Outline: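 One strain with a rad50 alteration (rad50EPP+) was compound-treated, its growth then compared to that of vehicle controls.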

[4] = NCI Yeast Anticancer Drug Screen. Data for the rad50 strain (AID 155);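 note: 0% = growth of vehicle-only cultures of the same strain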; conditions: S. cerevisiae rad50 strain growth inhibition, stronger effect = higher value
Outline: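 Genetically altered yeast (DNA repair pathway); compound treatment; growth inhibition vs vehicle ctrl.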

[5] = NCI Yeast Anticancer Drug Screen. Data for the mec2-1 strain (AID 157); conditions: S. cerevisiae mec2-1 strain, stronger effect = higher value
Outline: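 Test agents were screened against the mec2-1 yeast strain, with defined DNA repair or cell cycle alteration. Growth was scored as inhibition against vehicle-only controls.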

[6] = NCI Yeast Anticancer Drug Screen. Data for the rad14 strain (AID 159);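 note: 0% = growth of vehicle-treated control cultures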; conditions: S. cerevisiae rad14 strain growth inhibition, stronger effect = higher value
Outline: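 Test compounds were applied to a repair-deficient yeast strain. Its growth was then compared with that of cultures given vehicle alone, and inhibition was expressed relative to those controls.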

[7] = NCI Yeast Anticancer Drug Screen. Data for the sgs1 mgt1 strain (AID 161);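 note: 0% = growth of cultures given vehicle only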; conditions: S. cerevisiae sgs1 mgt1 strain, stronger effect = higher value
Outline: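 Inhibition of yeast growth, normalised to vehicle-treated controls, is reported for a strain bearing genetic alterations in DNA damage repair.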

[8] = NCI Yeast Anticancer Drug Screen. Data for the CLN2oe strain (AID 163);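 note: 0% = growth of vehicle-only control cultures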; conditions: S. cerevisiae CLN2oe strain, stronger effect = higher value
Outline: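 Here, growth inhibition in a cell-cycle-altered yeast strain after compound exposure was quantified against vehicle control growth.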

[9] = NCI Yeast Anticancer Drug Screen. Data for the cln2 rad14 strain (AID 165);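 note: 0% = growth equal to vehicle treated cultures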; conditions: S. cerevisiae cln2 rad14 strain, stronger effect = higher value
Outline: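 Growth of compound-exposed yeast (cln2 rad14 genotype) measured and expressed as inhibition relative to vehicle.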

[10] = NCI Yeast Anticancer Drug Screen. Data for the bub3 strain (AID 167); conditions: S. cerevisiae bub3 mutant strain, stronger effect = higher value
Outline: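 Yeast carrying a defined mutation is treated with each compound, and growth is compared with that of vehicle-exposed cells to give inhibition.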

[11] = NCI Yeast Anticancer Drug Screen. Data for the wt2 strain (AID 169);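 note: 0% = growth of vehicle-treated yeast cultures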; conditions: S. cerevisiae wt2 strain growth inhibition, stronger effect = higher value
Outline: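 Genetically defined yeast strains from a DNA-repair/cell-cycle panel were used. Compound-exposed yeast growth was measured, and the inhibition was calculated relative to vehicle treatment.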

[12] = NCI Yeast Anticancer Drug Screen. Data for the mlh1 strain (AID 171);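 note: 0% = growth of vehicle-treated control cultures of the same strain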; conditions: S. cerevisiae mlh1 strain growth inhibition, stronger effect = higher value
Outline: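 Here the genetically defined yeast mutant is grown with each compound, and the extent to which its growth falls below that of vehicle-exposed cells is reported.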

[13] = NCI Yeast Anticancer Drug Screen. Data for the sgs1 strain (AID 173);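 note: 0% = growth of vehicle-only control cultures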; conditions: S. cerevisiae sgs1 mutant, stronger effect = higher value
Outline: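 Relative growth inhibition, referenced to vehicle, was determined in a yeast strain with a defined alteration affecting DNA damage repair or cell cycle control after compound exposure.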

[14] = NCI Yeast Anticancer Drug Screen. Data for the mlh1 rad18 strain (AID 175); conditions: S. cerevisiae mlh1 rad18 strain growth inhibition, stronger effect = higher value
Outline: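 In this whole-cell yeast screen, a strain with altered DNA damage repair is challenged with compound, and its growth is measured against matched vehicle-treated controls.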

[15] = NCI Yeast Anticancer Drug Screen. Data for the rad18 strain (AID 177); conditions: S. cerevisiae rad18 mutant growth inhibition, stronger effect = higher value
Outline: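 Screen uses a yeast strain with a defined lesion in DNA damage repair; compound effect is read as loss of growth compared to untreated vehicle cultures.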

[16] = at 5.0 µM (retest, dose inferred, filed as 0.5)
[17] = at 50.0 µM (retest, dose inferred, filed as 5.0)

Measured: growth inhibition

CCNc1ccc2c(c1)C(=O)N(OS(C)(=O)=O)C2=O
active: [1]; at 100.0 µM 79% | [4]; at 50.0 µM 96.8% | [4]; at 100.0 µM 88% | [7]; at 50.0 µM 85.6% | [14]; at 50.0 µM 97% | [15]; at 100.0 µM 73%
inactive: [1]; at 1.2 µM 1% | [1]; at 3.7 µM 1% | [1]; at 11.0 µM 5% | [1]; at 33.0 µM 23% | [2]; at 1.2 µM 1% | [2]; at 3.7 µM 5% | [2]; at 11.0 µM 4% | [2]; at 33.0 µM 10% | [2]; at 100.0 µM 31% | [3]; at 1.2 µM 7% | [3]; at 3.7 µM 6% | [3]; at 11.0 µM 7% | [3]; at 33.0 µM 11% | [3]; at 100.0 µM 27% | [4]; at 1.2 µM 2% | [4]; at 3.7 µM 2% | [4]; [16] 4% | [4]; at 11.0 µM 8% | [4]; at 33.0 µM 18% | [4]; [17] 18% | [5]; at 1.2 µM 6% | [5]; at 3.7 µM 10% | [5]; [16] 4% | [5]; at 11.0 µM 14% | [5]; at 33.0 µM 21% | [5]; [17] 23% | [5]; at 50.0 µM 61% | [5]; at 100.0 µM 7% | [6]; at 1.2 µM 3% | [6]; at 3.7 µM 0% | [6]; at 11.0 µM 3% | [6]; at 33.0 µM 16% | [6]; at 100.0 µM 34% | [7]; [16] 3% | [7]; [17] 12% | [8]; at 1.2 µM 5% | [8]; at 3.7 µM -6% | [8]; at 11.0 µM 4% | [8]; at 33.0 µM 15% | [8]; at 100.0 µM 40% | [9]; [16] 8% | [9]; [17] 21% | [9]; at 50.0 µM 69.6% | [10]; at 1.2 µM -2% | [10]; at 3.7 µM -2% | [10]; [16] -1% | [10]; at 11.0 µM 0% | [10]; at 33.0 µM 8% | [10]; [17] 12% | [10]; at 50.0 µM 24.5% | [10]; at 100.0 µM 26% | [11]; at 1.2 µM 0% | [11]; at 3.7 µM 1% | [11]; at 11.0 µM 1% | [11]; at 33.0 µM 6% | [11]; at 100.0 µM 41% | [12]; at 1.2 µM 3% | [12]; at 3.7 µM 3% | [12]; at 11.0 µM 5% | [12]; at 33.0 µM 12% | [12]; at 100.0 µM 42% | [13]; at 1.2 µM 2% | [13]; at 3.7 µM 3% | [13]; at 11.0 µM 6% | [13]; at 33.0 µM 15% | [13]; at 100.0 µM 62% | [14]; [16] -3% | [14]; [17] 23% | [15]; at 1.2 µM 4% | [15]; at 3.7 µM 2% | [15]; at 11.0 µM 3% | [15]; at 33.0 µM 14%

CCCCC1=NNC(=O)C1
inactive: [1]; at 1.2 µM 2% | [1]; at 3.7 µM 4% | [1]; at 11.0 µM 0% | [1]; at 33.0 µM 7% | [1]; at 100.0 µM 15% | [2]; at 1.2 µM 1% | [2]; at 3.7 µM 2% | [2]; at 11.0 µM 8% | [2]; at 33.0 µM 7% | [2]; at 100.0 µM 5% | [3]; at 1.2 µM -9% | [3]; at 3.7 µM -8% | [3]; at 11.0 µM -16% | [3]; at 33.0 µM -10% | [3]; at 100.0 µM -7% | [4]; at 1.2 µM 3% | [4]; at 3.7 µM -11% | [4]; [16] 45% | [4]; at 11.0 µM -6% | [4]; at 33.0 µM -11% | [4]; at 50.0 µM 3% | [4]; at 100.0 µM 9% | [5]; at 1.2 µM -7% | [5]; at 3.7 µM -5% | [5]; [16] 32% | [5]; at 11.0 µM -8% | [5]; at 33.0 µM -9% | [5]; [17] 57% | [5]; at 50.0 µM -3.3% | [5]; at 100.0 µM 5% | [6]; at 1.2 µM 6% | [6]; at 3.7 µM 11% | [6]; at 11.0 µM 9% | [6]; at 33.0 µM 13% | [6]; at 100.0 µM 18% | [7]; [16] 17% | [7]; [17] -26% | [8]; at 1.2 µM -43% | [8]; at 3.7 µM -48% | [8]; at 11.0 µM -52% | [8]; at 33.0 µM -70% | [8]; at 100.0 µM -28% | [9]; [16] 28% | [9]; [17] -56% | [9]; at 50.0 µM 52% | [10]; at 1.2 µM -4% | [10]; at 3.7 µM 0% | [10]; [16] 22% | [10]; at 11.0 µM -11% | [10]; at 33.0 µM 0% | [10]; [17] -26% | [10]; at 100.0 µM 7% | [11]; at 1.2 µM -40% | [11]; at 3.7 µM -45% | [11]; at 11.0 µM -64% | [11]; at 33.0 µM -52% | [11]; at 100.0 µM -66% | [12]; at 1.2 µM -11% | [12]; at 3.7 µM 1% | [12]; at 11.0 µM -7% | [12]; at 33.0 µM -10% | [12]; at 100.0 µM -18% | [13]; at 1.2 µM 10% | [13]; at 3.7 µM 12% | [13]; at 11.0 µM 0% | [13]; at 33.0 µM -22% | [13]; at 100.0 µM 5% | [14]; [16] 53% | [14]; [17] 69% | [14]; at 50.0 µM -34.6% | [15]; at 1.2 µM -10% | [15]; at 3.7 µM 1% | [15]; at 11.0 µM 0% | [15]; at 33.0 µM 1% | [15]; at 100.0 µM 24%
active: [4]; [17] 78% | [7]; at 50.0 µM 90% | [10]; at 50.0 µM 81.7%
